Data: PubChem BioAssay (NCI)
This is part of a sample that, as a whole, favours compounds with a hit. Of some 83,000 tested, about 20% had one in any assay.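 For each line, cells grew in 96-well plates with the test compound present at a single concentration for 48 hours.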 A number with no mark means an inactive call. Active and inactive are the calls of the source. The calls were made as follows: active = growth percent below 10; inactive = the rest.

How the values were obtained:
Experiment in all cases: NCI-60 one-dose screen, 48 h (100 = growth as untreated, 0 = no growth, -100 = all killed)
Details in all cases: 10 µM unless noted
DU-145 prostate = system: DU-145 prostate
K-562 leukemia = system: K-562 leukemia
MALME-3M melanoma = system: MALME-3M melanoma
MDA-MB-231 breast = system: MDA-MB-231 breast
RXF 393 renal = system: RXF 393 renal
SF-268 CNS = system: SF-268 CNS
SF-295 CNS = system: SF-295 CNS
SF-539 CNS = system: SF-539 CNS
UACC-257 melanoma = system: UACC-257 melanoma
M14 melanoma = system: M14 melanoma

Compound	growth (DU-145 prostate)	growth (K-562 leukemia)	growth (MALME-3M melanoma)	growth (MDA-MB-231 breast)	growth (RXF 393 renal)	growth (SF-268 CNS)	growth (SF-295 CNS)	growth (SF-539 CNS)	growth (UACC-257 melanoma)	growth (M14 melanoma)
Cc1ccc(NC(=O)Cn2nncc2CN2C(=O)CSC2=O)cc1C	106%	106%	99%	111%	103%	98.5%	103%	101%	102%	105%
N#Cc1ccc(NC(=O)Nc2nc3ccc(OC(F)(F)F)cc3s2)cc1	23.1%	1.23% (active)	-7.94% (active)	-18.4% (active)	21.9%	21.1%	-25.8% (active)	7.97% (active)	-20.7% (active)	5.97% (active)
COc1cc(C)c2c(=O)c3c(oc2c1)C(=O)c1c(O)c(OC)cc(O)c1C3=O	26.8%	-23.8% (active)	-23.8% (active)	-0.877% (active)	13.1%	21.5%	25.7%	5.8% (active)	54%	19.3%
O=C1/C(=C\c2cccn2Cc2ccc(F)cc2)c2ccccc2N1c1c(Cl)cccc1Cl	91.2%	70.8%	87.6%	75%	81.5%	79.9%	81.9%	87.5%	90.3%	94.9%
CCN(CC)CCCC(C)Nc1cnc(C(=O)Nc2cccc3ccc(OC)nc23)cn1 (centres undefined)	78.8%	-57.1% (active)	-69.8% (active)	71.8%	46%	63%	101%	0.457% (active)	-39% (active)	-75.6% (active)
Cc1c(-c2ccc(-c3ccccc3F)cc2)nc2ccc(F)cc2c1C(=O)O	42.5%	26.3%	62.8%	65.2%	37.2%	50.7%	22.8%	29%	19.8%	53.7%
Clc1ccc2c(c1)-c1ccccc1C1=NCCN12	30.8%	9.07% (active)	11.5%	45.6%	2.19% (active)	41.1%	–	33.8%	14.2%	37.8%
CC(C)OC(=O)c1ccc([N+](=O)[O-])cc1	116%	117%	131%	102%	116%	119%	–	112%	101%	108%
COc1ccc(Nc2ncnc3c2sc2nc(C)cc(C)c23)cc1	102%	101%	94.5%	102%	104%	94.3%	112%	94.6%	93.2%	102%
O=C1Cc2c([nH]c3ccc([N+](=O)[O-])cc23)-c2ccccc2N1	4.56% (active)	3.25% (active)	8.75% (active)	29.6%	16%	10.8%	18.7%	-37% (active)	17.3%	16.8%
COc1cc2cc(C(=O)Nc3ccccc3)c(N)nc2cc1OC	12.7%	-49.2% (active)	-78.2% (active)	-49.6% (active)	-14.7% (active)	26.2%	–	34.3%	-81.3% (active)	-67.3% (active)
O=c1[nH]cnc2nc[nH]c12	170%	49.3%	110%	99%	107%	147%	93.8%	97.3%	117%	109%
O=C1/C(=C\c2cccn2C(=O)c2ccccc2)c2ccccc2N1c1c(Cl)cccc1Cl	102%	17.4%	82.6%	74.6%	71.7%	66.9%	97.6%	79.4%	90.7%	76%
CC(=O)OC1Oc2ccccc2-c2oc3nc(=N)n(C)c-3cc21 (centres undefined)	191%	94.9%	119%	112%	144%	251%	125%	102%	113%	98.7%
COc1cc(C2CC(c3ccc(Nc4ccnc5cc(Cl)ccc45)cc3)=NN2c2ccccc2)cc(OC)c1OC (centres undefined)	79.1%	19.1%	45.6%	77.5%	76.3%	70.6%	57.7%	77%	84.7%	55.5%
CCOC(=O)c1ccccc1SC(C[N+](=O)[O-])c1ccccc1 (centres undefined)	90.9%	56.8%	98%	96.6%	62.9%	104%	99.7%	90%	84.4%	68.9%
CS(=O)(=O)Nc1cc(-c2cc3ncc(C#N)c(Nc4ccc(Oc5ccccc5)c(Cl)c4)c3s2)cnc1Cl	48.1%	51.5%	74.5%	45.3%	15.9%	52.8%	38.4%	57.8%	68.2%	50.1%
CCCCN(CCCC)CCCN=c1nc2c(c(N)n1-c1ccccc1)c(=S)n(-c1ccccc1)c(=S)n2-c1ccccc1	-100% (active)	-90.3% (active)	-91.5% (active)	-89.1% (active)	-67.7% (active)	-94% (active)	-100% (active)	-97.7% (active)	-73.1% (active)	-86.3% (active)
COc1cc(Nc2ccnc3ccc(Br)cc23)cc(OC)c1OC	59.1%	10.2%	46.7%	38%	2.9% (active)	47.6%	25.6%	12.7%	38.2%	14.3%
CCCCCCCCCCCCCCCc1cc(O)ccc1[N+](=O)[O-]	104%	67.7%	96.4%	69.2%	95%	91.6%	94.3%	103%	87.3%	93.1%
CN1CCN(Cc2ccc(NC(=O)c3cncc(C#Cc4ccc(N)nc4)c3)cc2C(F)(F)F)CC1	21.4%	1.27% (active)	-70.3% (active)	-46.3% (active)	-6.03% (active)	15.8%	11.5%	-39.8% (active)	11.8%	-37% (active)

Compound	growth (DU-145 prostate)	growth (K-562 leukemia)	growth (MALME-3M melanoma)	growth (MDA-MB-231 breast)	growth (RXF 393 renal)	growth (SF-268 CNS)	growth (SF-295 CNS)	growth (SF-539 CNS)	growth (UACC-257 melanoma)	growth (M14 melanoma)
CC(=O)c1c(O)c(C)c(O)c2c1OC1=CC(=O)/C(=C(/C)N)C(=O)C12C (centres undefined)	100%	83%	96.9%	90.8%	92.2%	95.2%	–	99.7%	100%	93.6%
COc1ccc(/C(=C\c2cc(OC)c(OC)c(OC)c2)C(=O)N2CCN(c3ccccc3)CC2)cc1O	115%	104%	104%	95.1%	98.2%	101%	96.2%	92.1%	93.1%	105%
CCCCCc1c(C)[nH]c(/C=C2\N=C(c3ccc[nH]3)C=C2CC)c1C	-94.8% (active)	-75.8% (active)	-74.9% (active)	-94.3% (active)	-91% (active)	-75.8% (active)	-70.9% (active)	-82.7% (active)	-84.2% (active)	-96.6% (active)
CC[C@H](Nc1nc(C)nc(N)c1C#N)c1nc2cccc(NCc3ccc(C(=O)NO)cc3)c2c(=O)n1-c1ccccc1	11.2%	2.24% (active)	2.94% (active)	14.7%	-27.2% (active)	12.3%	21.5%	14.6%	-3.98% (active)	8.71% (active)
O=C(/C=C/c1cccc([N+](=O)[O-])c1)c1ccc(Nc2nc(N3CCCCC3)nc(N3CCCCC3)n2)cc1	98.7%	97.7%	118%	103%	100%	97.5%	93.2%	99.6%	97.4%	98%
[Ag].[Ag].[NH-]S(=O)(=O)c1ccc(N=Nc2cc(N=Nc3ccc(S([NH-])(=O)=O)cc3)c3c(NC(=O)C(Cl)Cl)cccc3c2OC(=O)C(Cl)Cl)cc1.[c-]1nccs1.[c-]1nccs1	70.1%	83.8%	67.4%	49.5%	71.5%	78.6%	81.6%	95.7%	82.4%	97.4%
Cc1cc(N=Nc2ccc(-c3ccc(N=Nc4ccc(O)c(C(=O)O)c4)cc3)cc2)c(N)c(N=Nc2ccc(C(=O)O)cc2)c1N	110%	75.1%	95.2%	102%	94.7%	98.7%	–	93.2%	110%	86.5%
CCOC(=O)c1c(NC(=O)c2ccccc2)sc2c(O)c(CN(CC)CC)ccc12	-26.9% (active)	7.52% (active)	38.1%	1.41% (active)	-27.4% (active)	4.48% (active)	–	6.42% (active)	51%	14.4%
O=C(/C=C/c1ccccc1)n1c(-c2ccccc2)nc2ccccc21	113%	103%	112%	117%	102%	110%	–	95.3%	92.4%	104%
Cc1[nH]nc2ccc3nc(-c4ccc5[nH]ncc5c4)c4c(c3c12)CCCC4	33.9%	14.3%	7.88% (active)	42.6%	9.13% (active)	33.8%	31.1%	18.7%	50.6%	18.9%
COc1ccc(/C(=C\c2cc(OC)c(OC)c(OC)c2)C(=O)N2CCCNCC2)cc1	115%	108%	113%	94%	98.4%	106%	101%	108%	102%	105%
COc1ccc(-c2[nH]nc(N)c2-c2cc(OC)c(OC)c(OC)c2)cc1	2.62% (active)	-15.6% (active)	25.8%	-10.6% (active)	20%	15.1%	–	-13.1% (active)	58.1%	-5.11% (active)
CCc1ccc(Nc2ncnc3c2cnn3-c2cccc(Br)c2)cc1	104%	106%	99%	103%	100%	98%	–	102%	88.6%	98.6%
CCOC(=O)c1ccc(NCCC(=O)O)cc1	126%	90.4%	110%	122%	111%	119%	–	112%	104%	104%
CCOC(=O)c1sc2nc(-c3cc4ccccc4o3)cc(-c3ccc(Cl)cc3)c2c1N	99.6%	102%	88.5%	106%	124%	97.3%	–	120%	114%	112%
C/C(=N\OC(=O)Nc1cccc(Cl)c1)c1ccccc1	102%	90.1%	98.2%	103%	87.5%	113%	–	104%	104%	108%
O=C(NCC(c1ccsc1)N1CCCCCC1)c1ccc(C(F)(F)F)cc1 (centres undefined)	105%	83.7%	98.5%	85.1%	85.7%	98.3%	–	108%	108%	93%
CC1CCN(Cc2ccc(NC(=O)c3cc4ccc5cccnc5c4[nH]3)cc2)CC1	2.24% (active)	8.98% (active)	10.2%	23.2%	-3.5% (active)	37.4%	–	8.44% (active)	-40.6% (active)	-22.5% (active)
O=C1c2ccccc2C2N1CCC1CCc3ccccc3N12 (centres undefined)	117%	89.4%	88.9%	92.7%	106%	111%	–	88.9%	102%	97.1%
CC(=O)[C@H]1CC[C@H]2[C@@H]3CC[C@H]4CC=CC[C@]4(C)[C@H]3CC[C@]12C	111%	84.9%	84%	99.4%	98.2%	102%	–	91.6%	75.6%	90.3%
